Laboratory results as given in PubChem BioAssay (NCI).
About 83,000 compounds went through this panel and 20% of them were active in at least one assay; those are over-represented in the sample as a whole.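 Assay: single dose, 48 h. Readout: percent growth (0 = no net growth; negative = cell death). Active: <10.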 Values without a mark were called inactive. Calls of active or inactive are those of the source.

Tests used:
Experiment in all cases: NCI-60 one-dose screen, 48 h (100 = growth as untreated, 0 = no growth, -100 = all killed)
Conditions in all cases: 10 µM unless noted
NCI-H23 lung = test system: NCI-H23 lung
NCI-H226 lung = test system: NCI-H226 lung
NCI-H322M lung = test system: NCI-H322M lung
HOP-62 NSCLC = test system: HOP-62 NSCLC
HOP-92 NSCLC = test system: HOP-92 NSCLC
NCI-H522 lung = test system: NCI-H522 lung
A549/ATCC NSCLC = test system: A549/ATCC NSCLC
786-0 renal = test system: 786-0 renal
COLO 205 colon = test system: COLO 205 colon
DU-145 prostate = test system: DU-145 prostate
K-562 leukemia = test system: K-562 leukemia
MALME-3M melanoma = test system: MALME-3M melanoma
MDA-MB-231 breast = test system: MDA-MB-231 breast
RXF 393 renal = test system: RXF 393 renal
SF-268 CNS = test system: SF-268 CNS
SF-295 CNS = test system: SF-295 CNS
SF-539 CNS = test system: SF-539 CNS
UACC-257 melanoma = test system: UACC-257 melanoma
M14 melanoma = test system: M14 melanoma

| Compound | growth (NCI-H23 lung) | growth (NCI-H226 lung) | growth (NCI-H322M lung) | growth (HOP-62 NSCLC) | growth (HOP-92 NSCLC) | growth (NCI-H522 lung) | growth (A549/ATCC NSCLC) | growth (786-0 renal) | growth (COLO 205 colon) | growth (DU-145 prostate) | growth (K-562 leukemia) | growth (MALME-3M melanoma) | growth (MDA-MB-231 breast) | growth (RXF 393 renal) | growth (SF-268 CNS) | growth (SF-295 CNS) | growth (SF-539 CNS) | growth (UACC-257 melanoma) | growth (M14 melanoma) |
| --- | --- | --- | --- | --- | --- | --- | --- | --- | --- | --- | --- | --- | --- | --- | --- | --- | --- | --- | --- |
| CC1(C)CC[C@]2(CO)CC[C@]3(C)C(=CC[C@@H]4[C@@]5(C)CCNCC(C)(C)[C@@H]5CC[C@]43C)[C@@H]2C1 | 88.4% | 106% | 68.9% | 99.3% | 64.2% | 70.7% | 85.6% | 84.6% | -44.1% (active) | 81.5% | 7.94% (active) | 63.1% | 73.7% | 61.6% | 105% | 97.6% | 85.8% | 9.86% (active) | -2.42% (active) |
| C=CCn1c(SCC(=O)Nc2ccc(C(=O)/C=C/c3ccc(Cl)cc3)cc2)nnc1-c1ccc(Cl)c(Cl)c1 | 85% | 85.7% | 83.4% | 84.3% | 70.2% | 66.5% | 67.4% | 82.9% | 100% | 92.2% | 50.4% | 85.2% | 85.2% | 75.1% | 80.4% | 93.9% | 87% | 93.9% | 80.1% |
| CCOc1ccc(N2C(=O)CCSC2=S)cc1 | 102% | 100% | 108% | 118% | 89% | 90.9% | 106% | 106% | 112% | 103% | 111% | 96% | 104% | 117% | 104% | 95.7% | 94.9% | 99% | 102% |
| Cn1cc(-c2ccc3c(Nc4cccc(NC(=O)Nc5cccc(F)c5)c4)ncnc3c2)cn1 | 47.1% | 67.8% | 40.7% | 42.8% | 53.6% | 26.5% | 28.7% | 18.1% | 4.23% (active) | 41.8% | 4.38% (active) | 27.5% | 41.8% | -13.9% (active) | 46.7% | -13.2% (active) | 20.4% | 63.9% | 41.3% |
| COc1ccc(NC(=O)c2ccc(Cl)cc2Cl)cc1 | 85.3% | 105% | 103% | 107% | 104% | 97.1% | 96.5% | 93% | 101% | 95.1% | 99% | 104% | 109% | 108% | 100% | 102% | 98.9% | 96.8% | 93.3% |
| COc1cc(OCc2cccc(-c3ccccc3)c2C)cc(OC)c1CN1CCCCC1C(=O)NCCOCCOCCN (configuration not stated) | 86.8% | 86.4% | 89.6% | 89.8% | 46.4% | 93.3% | 70.6% | 90.8% | 20% | 65.7% | -19.8% (active) | 54.1% | 57.5% | 59% | 87% | 89.3% | 87.7% | 99.7% | -27.5% (active) |
| Cn1cc(-c2nc(-c3c[nH]c4c(Cl)nccc34)cs2)c2ccccc21 | 98.6% | 103% | 99.4% | 92.5% | 80.4% | 85.5% | 66.7% | 87.4% | 102% | 92.6% | 89.3% | 113% | 98.9% | 90.4% | 98.5% | 103% | 90.5% | 71.8% | 97.2% |
| [2H]C([2H])([2H])Oc1ccc(/C=C/C(=O)/C=C(O)/C=C/c2ccc(OC([2H])([2H])[2H])c(OC([2H])([2H])[2H])c2)cc1OC([2H])([2H])[2H] | 34.3% | 70.6% | 103% | 47.7% | 72.7% | 14.8% | 32.4% | 48.9% | 30.4% | 59% | 17.6% | 79.2% | 72% | 59.4% | 67.2% | 39.5% | 65.8% | 84% | 52.5% |
| C#CC(F)(F)[C@]1(O)CCC2C3CCC4=CC(=O)CCC4=C3[C@@H](c3ccc(N(C)C)cc3)C[C@@]21C (some centres not stated) | 96.5% | 98.5% | 92.8% | 90.6% | 67.8% | 64.7% | 64.8% | 69% | 101% | 104% | 85.9% | 103% | 84.7% | 98.1% | 95.9% | 86.2% | 82.7% | 80.9% | 86.1% |
| NC(=N\N=C/c1ccc(Cl)cc1Cl)/C(N)=N\N=C/c1ccc(Cl)cc1Cl | 87.1% | 62.8% | 41% | 83% | – | 79.8% | 62.5% | 3.29% (active) | 71.6% | 90.6% | 80.6% | 88.3% | 71.1% | 83.6% | 89.7% | 60% | 43.5% | 118% | 105% |
| CCOC(=O)c1c(C)n2c(=O)cc(C)c3c(OC(C)=O)c(OC(C)=O)cc1c32 | 75% | 102% | 79.9% | 81.4% | 71.8% | 55.3% | 79.8% | 81.3% | 74.1% | 67.3% | 22.3% | 75% | 86.7% | 73.8% | 49.6% | 94.8% | 72.1% | 108% | 83.2% |
| CC(=O)OCC(=O)O[C@@H]1C[C@]2(C(C)C)O[C@@]1(C)[C@@H]1CC[C@@H](C)[C@H]1[C@@H]2OC(=O)/C=C/c1ccccc1 | 89.7% | 68.4% | 84.8% | 86.7% | 67.4% | 78.1% | – | 66.3% | 97.5% | 101% | 67.5% | 101% | 82.9% | -2.3% (active) | 51.5% | 88.8% | 92.4% | 92.5% | 97.2% |
| CS(=O)(=O)c1ccc(/C(=N/NC(N)=S)c2ccc(F)cc2)cc1 | 97.9% | 107% | 104% | 105% | 112% | 99.6% | 108% | 102% | 116% | 108% | 85.1% | 104% | 107% | 85.1% | 98.8% | 106% | 102% | 102% | 104% |
| O=C(Nc1ccc(Oc2cccc(F)c2)c(Cl)c1)c1cnccn1 | 44.9% | 61.8% | 46.3% | 42.4% | 51.5% | 22.3% | 39.1% | 46.5% | 15.5% | 19.1% | 13.4% | 51.4% | 53.5% | 7.37% (active) | 55.5% | 36% | -3.46% (active) | 64.9% | 25.6% |
| O=C(/C=C/c1ccc(Cl)cc1)c1ccc(-n2cc(CN3CCN(c4cc5c(cc4F)c(=O)c(C(=O)O)cn5C4CC4)CC3)nn2)cc1 | 85.4% | 76.3% | 78.1% | 85.5% | 84.8% | 79.1% | 89% | 78.1% | 97.1% | 90.8% | 67.5% | 84.8% | 88.1% | 75% | 77.3% | 90.7% | 92.8% | 91.7% | 88.7% |
| CN(C)CCOc1nc2c3cc([N+](=O)[O-])ccc3nn2c2ccccc12 | 36.7% | 65.3% | 59.6% | 30.2% | 57.3% | 46.2% | 12.7% | 22.7% | 33.9% | 32.2% | 26.3% | 52.4% | 66.4% | 24.3% | 56.6% | 9.28% (active) | 51.6% | 78.9% | 47.3% |
